Each structure is given as a SMILES string. The campaign covered roughly 360,000 compounds. About 650 (0.18%) were called active. The sample as a whole holds a higher share of actives than the screen did. A number with no mark means an inactive call. No stated cut-off is given here; in the data, active means activation above about 30%; inactive means the rest.

Chain of Thyrotropin-releasing hormone receptor (Homo sapiens) (P34981 whole entry, looked up): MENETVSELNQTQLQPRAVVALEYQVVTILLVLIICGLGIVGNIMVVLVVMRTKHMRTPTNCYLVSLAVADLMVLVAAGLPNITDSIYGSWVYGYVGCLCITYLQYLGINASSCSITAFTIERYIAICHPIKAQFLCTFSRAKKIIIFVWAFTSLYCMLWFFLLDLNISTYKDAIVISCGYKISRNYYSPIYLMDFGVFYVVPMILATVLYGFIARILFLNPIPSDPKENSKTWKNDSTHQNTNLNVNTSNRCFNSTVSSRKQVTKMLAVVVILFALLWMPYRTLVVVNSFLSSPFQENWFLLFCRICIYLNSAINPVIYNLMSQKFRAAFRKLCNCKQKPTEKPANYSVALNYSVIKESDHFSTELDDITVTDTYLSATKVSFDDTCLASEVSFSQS

This test concerns the target Thyrotropin-releasing hormone receptor (Homo sapiens) (UniProt P34981). Put plainly: qHTS for Small Molecule Agonists and Allosteric Enhancers of Human TRH Receptor: Primary Screen for Agonists. Further: 0% is about no effect. To be noted: TRHR cells, calcium flux fluo-8, FDSS agonist mode; at 2 µM; stronger effect = higher value. The text has this:
NIH Chemical Genomics Center [NCGC] NIH Molecular Libraries Probe Centers Network [MLPCN] MLPCN Grant: MH089816-01 Assay Submitter (PI): Marvin Gershengorn This project aims to identify small drug-like molecules that activate (agonists) the thyrotropin releasing hormone (TRH) receptor (TRHR) or enhance its TRH-stimulated activity (allosteric enhancers). TRHR, a drug-accessible cell surface receptor expressed in specific brain regions, and its ligand TRH have been implicated in several central nervous system disorders, including depression and anxiety. Small molecule TRHR agonists or allosteric enhancers that are metabolically stable and able to cross the blood-brain barrier might serve as probes to elucidate the roles of brain TRH receptors in animal models, and might be valuable as lead compounds for the development of drugs to treat patients with central nervous system disorders. Upon TRHR-Gq activation in TRHR cells, intracellular calcium is released from stores in the endoplasmic reticulum. […] This primary screen measures compound-induced activation of calcium release.
For the HTS assay freshly prepared cells are plated at a density of 2000/well in 3 ul of complete DMEM medium containing 10% serum in 1536-well plates and cultured over night at 37 C in a humidified incubator with 5% CO2. The next day, 2 ul of a no wash calcium dye (ABD Bioquest) was added to the cells and plates were incubated at room temperature for 1 hour. For the assay, assay plates were loaded into the FDSS kinetic plate reader. A 10 cycle (1 second/cycle) baseline measurement is taken and then the FDSS online 1536 pintool delivers 23 nl of compound library (as well as TRH controls) to the plate. The plate is measured for kinetically at 1 cycle/sec for 180 seconds and is considered to be the agonist portion of the assay (eg, compounds which activate a positive calcium response during this portion are flagged as potential agonists). Following the 180 second read, 1 ul of either an EC20 (positive modulation assay) is delivered by an onboard pipette head. Measurements are taken kinetically for an additional 180 seconds. TRHR FDSS Screening Protocol 1. Reagent, 3 uL 2000 cells/well 1536 TC treated Black plate in media containing 10% FCS 2. Time, 18 hours, 33.5C 5% CO2 (cells grown at 37C) 3. Reagent, 2 uL ABD fluo-8 Ca dye 4. Time, 30 min-1.5hrs hours, Room temp (6 plates/batch) 5. Detector, EX 480/EM 530C, FDSS 10 cycles baseline (1sec/cycle) 6. Compound, 23 nL of stock solution from library 7. Detector, EX 480/EM 530C, FDSS […] (1sec/cycle) Agonist mode 8. Compound, 1 ul EC20 of TRH made up in HEPES HBSS, 10 nM final 9. Detector, EX 480/EM 530C, FDSS 100 cycles (1sec/cycle) Potentiator mode
On the technique in general: qHTS replaces the single test concentration by a dilution series.
`Cc1cccc(C(C)C)c1NC(=O)C(NS(=O)(=O)c1cccc2nsnc12)c1ccccc1` (stereo not drawn): the activation was -0.333%.
The result for `CCc1ccc(-n2nnc(-c3nc(-c4ccccc4)no3)c2C)cc1` reads 0.119%.
The result for `Cc1ccc(C)c(N2CCN(C(=O)Cc3c(C(=O)O)c(C)cn3C)CC2)c1` reads -0.0012%.
For `O=C(Cc1ccc(Cl)cc1)NCC(c1cccs1)S(=O)(=O)c1ccc(Cl)cc1` (stereo not drawn) the value was -0.0259%; for `O=C(CCS(=O)(=O)c1cc(Br)cc2c1N(C(=O)C1CC1)CC2)Nc1ccc(C(F)(F)F)cc1`, -0.155%.
In the case of `CCOc1ccccc1N(CC)C(=O)c1cc2ccc3cccnc3c2[nH]1`, the activation was 2.85%.
The result for `COc1cccc(-c2ccc3c(c2)S(=O)(=O)c2cccc(C(=O)O)c2C3=O)c1OC` reads 0.018%; that for `O=C(O)c1ccc(CSc2nc3cccnc3n2Cc2cccc(F)c2)cc1`, -0.0878%.
Consider `N#C/C(=C\c1ccccc1F)c1nc2ccccc2c(=O)[nH]1`, for which the activation was 3.32%.
The result for `COc1cccc(C(=O)c2sc3nc(-c4ccccc4)cc(C(F)(F)F)c3c2N)c1` reads 106% (active); that for `Cc1ccc(-n2nc(C)c3c(C)cc(=O)n(CC(=O)Nc4ccc(C(C)C)cc4)c32)cc1`, -0.803%.
`CCOC(=O)c1c(C)oc2ccc(N(C(=O)c3ccncc3)S(=O)(=O)c3ccc(CC)cc3)cc12`: the activation was 0.327%.
For `COc1ccccc1OCC(=O)Nc1nnc2n1CCS2` the value was 0.414%; for `Cc1ccc(S(=O)(=O)N2CCCc3cc(NS(=O)(=O)c4cc(C)ccc4C)ccc32)cc1`, -0.123%.
Take `CCN(CC)c1ccc2cc(C(N)=O)/c(=N\NC(=O)c3ccncc3)oc2c1`: the activation was 81.7% (active).
For `Cc1nn(C(C)C(=O)NCCc2ccccc2)c(=O)c2c1sc1ccccc12` (stereo not drawn) the value was -0.291%.
For `COc1ccc(-c2cc(C(=O)NCc3cc(OC)c(OC)c(OC)c3)[nH]n2)cc1` the value was -0.734%; for `C/C(=C/c1ccccc1)C(=O)N1CCN(c2ccccc2)CC1`, -0.0779%.
For `Cc1ccc(C2C3=C(Nc4[nH]n(-c5ccccc5)c(=O)c42)c2ccccc2C3=O)cc1` (stereo not drawn) the value was -0.291%; for `CCNS(=O)(=O)c1ccc(NC(=O)CSc2nc(-c3ccco3)cc(C(F)(F)F)n2)cc1`, -0.0767%.
For the compound `O=S(=O)(c1ccc(Br)cc1)c1nnn2c1nc(N1CCOCC1)c1sccc12`, the activation is -0.0076%.
For `Cc1ccccc1CNC(=O)C1CCCN(S(=O)(=O)N(C)c2ccc(F)cc2)C1` (stereo not drawn) the value was -0.334%.
The result for `Cc1ccc2cccc(NC(=O)C(C)Oc3ccc(C)c(C)c3)c2n1` (stereo not drawn) reads 0.214%; that for `O=C(NCCCCc1ccccc1)C1CC(c2ccc([N+](=O)[O-])cc2)=NO1` (stereo not drawn), -1.16%.
For the compound `Cc1nn(-c2ccc(N3CCCCC3)nn2)c(C)c1CCC(=O)NCc1ccc(F)cc1`, the activation is -0.372%.
The result for `COc1ccc(OCCCn2cccc2/C=C2/C(=N)N3OC(C)=CC3=NC2=O)cc1` reads -0.544%; that for `COc1cccc2c1cc1c(=O)n(CC(=O)N3CCN(c4ccccc4)CC3)nc(C)n12`, 0.0688%.
As to `Cc1cccc2c(=O)cc(CSc3ccccc3NC(=O)C(C)C)[nH]c12`, the activation is 0.235%.
The result for `Cc1cc2c(s1)c1cnn(Cc3cc(F)c(Cl)cc3Cl)c(=O)c1n2C` reads 0.185%; that for `Cc1cc2c(s1)c1cnn(Cc3c(F)cccc3Cl)c(=O)c1n2C`, -0.043%; that for `COc1cccc(NC(=O)Nc2ccc3c(c2)N(C)C(=O)c2ccccc2S3)c1`, -0.213%.
For `Cc1cccc(C)c1-n1ncc(C(=O)NCCCN2CCCCC2)c1C1CCN(C(=O)OC(C)(C)C)CC1` the value was 0.838%; for `CNC(=O)c1ccc(-c2nc(CN3CCc4ccccc43)c(C)o2)cc1`, -1.17%.
For `O=[S+]([O-])(c1ccc2c(c1)OCCO2)N1CCN([S+](=O)([O-])c2c(Cl)cc(Cl)cc2Br)CC1` the value was -1.11%.
As for `COc1ccc(C2C(=O)N(C3CCCCC3)CC(=O)N2Cc2ccccc2Cl)cc1OC` (stereo not drawn), the activation was -1.14%.
For `Nc1ccc2nc3c(=O)[nH]c(=S)[nH]c3nc2c1`, the activation was 35.9% (active).
For `COC(=O)c1ccccc1NC(=O)c1cc(-c2ccccc2O)no1` the value was -0.321%; for `CCCC12CN3CC(CCC)(CN(C1)C3c1c[nH]c3ccc(OC)cc13)C2=O` (stereo not drawn), 2.39%; for `CCOc1ccc(C2C(=O)N(C3CCCCC3)CC(=O)N2CCC2=CCCCC2)cc1OC` (stereo not drawn), 0.439%.
The result for `COc1ccccc1-n1c(-c2ccc(C)cc2)cn2c3c(=O)n(C)c(=O)n(C)c3nc12` reads 0.636%.
Consider `O=C1CCN(Cc2ccc([N+](=O)[O-])cc2)CCN1[C@H](CO)Cc1ccccc1`, for which the activation was 1.11%.
For `CCOC(=O)CC1C(=O)NCCN1c1nc2c(C)cccn2c(=O)c1/C=C1\SC(=S)N(C(C)CC)C1=O` (stereo not drawn) the value was 52.4% (active); for `COc1cc(OC)c(OC)cc1/C=C/c1nc2cc3ccccc3cc2c(=O)n1-c1ccc(F)c(Cl)c1`, 0.234%.
The result for `CCN(CCCNC(=O)Cn1ncc2c([nH]c3ccccc32)c1=O)c1cccc(C)c1` reads -0.233%; that for `NC(=O)c1ccc(NC(=O)COC(=O)C(Cc2ccccc2)NC(=O)c2ccccc2)cc1` (stereo not drawn), -0.12%; that for `COc1cccc(CNC(=O)Cc2csc3nc(-c4ccccc4)cn23)c1`, -0.21%.
The result for `COc1ccc(-c2onc(C)c2C)cc1S(=O)(=O)NCC1CCN(Cc2cccc(F)c2)CC1` reads -0.0549%; that for `CCOc1ccc(CNC(=O)Cn2cc3c(n2)-c2c(oc(C(=O)N4CCCC4)c2C)CC3)cc1`, -0.1%; that for `O=C(NCCc1ccccc1)C(=O)NCC(c1ccco1)S(=O)(=O)c1ccccc1` (stereo not drawn), -0.0493%.
Turning to `CCOc1cc(-c2nnc(SCC(=O)NC3CCCC3)nc2-c2ccc(OC)c(OCC)c2)ccc1OC`, the activation was 0.306%.
The result for `O=C(Cn1cnc2c(oc3ccccc32)c1=O)Nc1ccc(OC(F)(F)F)cc1` reads 0.788%; that for `CCOC(=O)c1cc2cc(C)ccc2[nH]1`, 0.835%; that for `CC(=O)Nc1ccc(NC(=O)[C@@H](NC(=O)c2cccc(C)c2)C(C)C)cc1`, 0.205%.
For `O=C(/C=C(O)/C=C/c1ccc(O)cc1)/C=C/c1ccc(O)cc1` the value was 150% (active); for `Cc1cccc(NC(=O)N2CCC(CN3CCc4ccccc4C3)CC2)c1C`, -0.238%.
As for `COC1=C/C(=C/c2c(N)n3nc(CC(=O)N4CCOCC4)sc3nc2=O)C=CC1=O`, the activation was 15.5%.
`Cn1c(=O)[nH]c(=O)c2c1[nH]c(=S)n2Cc1ccccc1`: the activation was 0.0169%.
Take `O=C(/C=C/c1ccc(N2CCOCC2)cc1)c1ccccc1`: the activation was 42.4% (active).
For `COc1ccccc1CNC(=O)NCc1noc2ccc(C)cc12` the value was -0.0554%; for `CCc1ccc(N(CC)C(=O)CCn2cnc3onc(-c4ccc(F)cc4)c3c2=O)cc1`, 0.0408%.
For `CC1CCCN(c2cc3c(cc2F)c(=O)c(S(=O)(=O)c2cccc(Cl)c2)cn3Cc2ccccc2)C1` (stereo not drawn) the value was 0.542%; for `O=C(CC(NCc1cccnc1)C(=O)O)Nc1ccc(O)cc1` (stereo not drawn), 0.363%.
The result for `Cn1nnnc1Sc1ncnc2scc(-c3ccccc3[N+](=O)[O-])c12` reads -0.547%.

(Values after PubChem BioAssay AID493084 (National Center for Advancing Translational Sciences (NCATS), 2011).)
